These results are taken from PubChem BioAssay.

The subject of experiment [1] is Plasmodium falciparum Sir2 (PF13_0152, Sir2A). As to the kind of experiment: Plasmodium falciparum Sir2A binding compounds – biochemical, small-molecule microarray, 635 nm fluorescence, primary screen (AID 1098).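 Note: score merges spot fluorescence intensity with its signal-to-noise ratio.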 To be noted: fluorescence 635 nm, higher = more signal.
Experiment [2] in a line: probe aDKK1 binding to arrayed compounds – biochemical, biotinylated probe, 635/667 nm fluorescence, primary screen (AID 1099).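 Note: score merges 667nm spot fluorescence with signal to noise across triplicate slides.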 The settings on record: small-molecule microarray, higher = more signal.
The nature of experiment [3]: probe aCHRDL2 binding to arrayed compounds – biochemical, biotinylated probe, 635/667 nm fluorescence, primary screen (AID 1100). The settings on record: small-molecule microarray, higher = more signal.
Experiment [4] is described as follows: change in splice reporter luminescence, either direction, cell-based, HEK293, spliceosome inhibition project, primary screen (AID 1101).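 Note: HEK293 cells carrying a splicing-competent luciferase reporter gene; test concentration not given here.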 To be noted: HEK293 splicing luciferase reporter, 24 h, higher = more signal, called active from +8 up or from −8 down. A general note: In a reporter assay the amount or activity of a reporter protein is the signal.
Experiment [5] has as its target Fibroblast growth factor 10 (Homo sapiens) (UniProt O15520). Briefly: compounds binding fibroblast growth factor 10 – biochemical, small-molecule microarray, 635 nm fluorescence, primary screen (AID 1102). The settings on record: FGF10 binding, fluorescence 635 nm, higher = more signal.
The test system of experiment [6] is glycogen synthase kinase-3 (GSK3A per assay name; protocol says GSK3B). Briefly: compounds binding glycogen synthase kinase-3 – biochemical, small-molecule microarray, 635 nm fluorescence, GSK3A, primary screen (AID 1103). Note: the record names both GSK3A and GSK3B. To be noted: fluorescence 635 nm, higher = more signal.
Experiment [7] concerns the target Epidermal growth factor receptor (Homo sapiens) (UniProt P00533). Briefly: compounds binding epidermal growth factor receptor – biochemical, small-molecule microarray, 635 nm fluorescence, primary screen (AID 1104).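 Note: score merges 667 nm emission intensity with spot signal to noise over triplicate slides.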 To be noted: EGFR binding, higher = more signal.
Experiment [8] concerns the target Follistatin-related protein 3 (Homo sapiens) (UniProt O95633). Briefly: compounds binding follistatin-related protein 3 – biochemical, small-molecule microarray, 635 nm fluorescence, primary screen (AID 1105).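 Note: score merges emission near 667 nm and signal to noise per printed spot across three slides.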 To be noted: FSTL3 binding, higher = more signal.
Experiment [9] addresses Dickkopf-related protein 1 (Homo sapiens) (UniProt O94907). As to the kind of experiment: small molecules binding DKK1 protein – biochemical, small-molecule microarray, 635 nm fluorescence scan, primary screen (AID 1106).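 Note: score merges emission near 667 nm with signal to noise over three replicate slides.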 To be noted: higher = more signal.
Experiment [10] concerns Inhibin beta A chain (activin A). As to the kind of experiment: small molecules binding activin A – biochemical, small-molecule microarray, 635 nm fluorescence scan, primary screen (AID 1107).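 Note: mouse activin A protein probed at 4.33 µg/mL on printed slides; score merges bound-protein fluorescence near 667 nm with spot signal-to-noise.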 To be noted: INHBA, higher = more signal.
For experiment [11], the system named is Human papillomavirus type 1a protein E7 (residues 44-93). Briefly: small molecules binding HPV E7 44-93 – biochemical, small-molecule microarray, residues 44-93, 635 nm fluorescence, primary screen (AID 1108).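 Note: E7 fragment applied at 1 µg/mL in TBST for 1 h at 4 C; score combines spot fluorescence with its signal to noise ratio.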 To be noted: fluorescence 635 nm, higher = more signal.
A short description of experiment [12]: hepatitis C replication reporter changes, two-sided – Huh7 cells, luciferase reporter, HCV replication inhibitor project, primary screen (AID 1109).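 Note: huh7 hepatoma cells harbouring a luciferase neomycin HCV replicon reporter; luciferase luminescence as measure of HCV replicon replication; test concentration not given here.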 The settings on record: Huh7 HCV replicon luciferase reporter, 48 h; higher = more signal.
In experiment [13] the target is Left-right determination factor 2 (Homo sapiens) (UniProt O00292). As to the kind of experiment: small molecules binding LEFTY2 protein – biochemical, small-molecule microarray, 635 nm fluorescence scan, primary screen (AID 1110). To be noted: higher = more signal.
Experiment [14] deals with Calmodulin-1 (Homo sapiens) (UniProt P0DP23). As to the kind of experiment: small molecules binding calmodulin-1 with EGTA – biochemical, small-molecule microarray, Cy5-labelled CALM1, profiling panel (AID 1111).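 Note: labelled calmodulin applied in Tris saline Tween buffer holding calcium plus EGTA and DTT.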 The settings on record: Cy5-CALM1 binding fluorescence, higher = more signal.
For experiment [15] the target is unchanged. As to the kind of experiment: small molecules binding Ca-loaded calmodulin-1 – biochemical, small-molecule microarray, Cy5-labelled CALM1, plus calcium, artefact control for SMM control-protein annotation, profiling panel (AID 1112).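 Note: score merges spot fluorescence with signal to noise from triplicate slides.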 To be noted: Cy5-CALM1 binding fluorescence, higher = more signal.
Experiment [16] can be described thus: probe aWnt5a binding to arrayed compounds – biochemical, biotinylated probe, 635/667 nm fluorescence, primary screen (AID 1113).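 Note: score merges 667 nm fluorescence intensity with signal-to-noise per printed feature.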 To be noted: small-molecule microarray, higher = more signal.
Experiment [17] is described as follows: probe aShh binding to arrayed compounds – biochemical, biotinylated probe, 635/667 nm fluorescence, primary screen (AID 1114).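 Note: probe is biotin-labelled aShh protein from a stem cell growth factor screen; measures binding of labelled protein to compounds printed on the slide; score merges feature fluorescence at 667 nm with signal-to-noise.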 The settings on record: small-molecule microarray, higher = more signal.
Experiment [18] can be described thus: probe aNog binding to arrayed compounds – biochemical, biotinylated probe, 635/667 nm fluorescence, primary screen (AID 1115).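 Note: probe is biotinylated aNog protein used at 0.15 µg/mL for 1 h at 4 C; z-score combines 667 nm fluorescence of each spot with its signal to noise.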 The settings on record: small-molecule microarray, higher = more signal.
For experiment [19], the target named is Torsin-1A-interacting protein 1 (Homo sapiens) (UniProt Q5JTV8). Briefly: compound microarray binding of lysate hLAP1 – cell lysate, small-molecule microarray, COS7 lysate, 635/667 nm fluorescence, primary screen (AID 1116). To be noted: 635 nm fluorescence, higher = more signal.
Experiment [20] deals with Alpha-bungarotoxin (Bungarus multicinctus) (UniProt P60615). As to the kind of experiment: compounds binding labelled alpha-BTX control protein – biochemical, small-molecule microarray, Alexa647 label, 635/667 nm fluorescence, artefact control for SMM control protein annotation, profiling panel (AID 1117). The settings on record: alpha-BTX-A647 binding fluorescence, higher = more signal.

Active and inactive are the calls of the source.

Chain of Epidermal growth factor receptor (Homo sapiens) (P00533 whole entry, looked up): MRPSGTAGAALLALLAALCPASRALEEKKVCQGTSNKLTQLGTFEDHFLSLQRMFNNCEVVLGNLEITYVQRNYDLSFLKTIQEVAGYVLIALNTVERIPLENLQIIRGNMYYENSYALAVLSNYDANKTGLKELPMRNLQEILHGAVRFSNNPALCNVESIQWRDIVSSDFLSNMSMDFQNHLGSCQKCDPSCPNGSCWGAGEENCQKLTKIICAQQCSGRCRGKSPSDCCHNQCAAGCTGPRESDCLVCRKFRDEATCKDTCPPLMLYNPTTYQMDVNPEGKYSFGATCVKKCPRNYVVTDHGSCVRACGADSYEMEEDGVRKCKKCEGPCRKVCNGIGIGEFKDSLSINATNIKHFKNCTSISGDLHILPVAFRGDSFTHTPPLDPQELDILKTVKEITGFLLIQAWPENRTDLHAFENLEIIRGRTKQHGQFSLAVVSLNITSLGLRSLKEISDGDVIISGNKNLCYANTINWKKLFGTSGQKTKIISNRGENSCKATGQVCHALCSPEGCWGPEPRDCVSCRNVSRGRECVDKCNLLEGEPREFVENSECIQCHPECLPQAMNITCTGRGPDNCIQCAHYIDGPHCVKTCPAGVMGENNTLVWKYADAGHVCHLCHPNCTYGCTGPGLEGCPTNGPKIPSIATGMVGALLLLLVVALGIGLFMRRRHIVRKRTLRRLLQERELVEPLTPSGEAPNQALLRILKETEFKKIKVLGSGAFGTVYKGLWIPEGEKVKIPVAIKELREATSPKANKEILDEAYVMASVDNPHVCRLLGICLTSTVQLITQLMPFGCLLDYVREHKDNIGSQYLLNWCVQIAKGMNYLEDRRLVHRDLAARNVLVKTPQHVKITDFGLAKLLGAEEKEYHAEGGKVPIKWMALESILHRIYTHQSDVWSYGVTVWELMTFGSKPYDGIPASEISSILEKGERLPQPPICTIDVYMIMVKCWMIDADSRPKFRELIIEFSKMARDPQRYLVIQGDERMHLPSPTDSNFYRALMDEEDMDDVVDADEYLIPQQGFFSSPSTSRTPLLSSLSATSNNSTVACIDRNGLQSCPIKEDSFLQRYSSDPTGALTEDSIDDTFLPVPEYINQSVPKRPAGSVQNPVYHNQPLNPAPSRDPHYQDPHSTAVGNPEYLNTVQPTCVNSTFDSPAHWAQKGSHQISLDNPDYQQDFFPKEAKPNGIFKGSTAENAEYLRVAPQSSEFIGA
Chain of Dickkopf-related protein 1 (Homo sapiens) (O94907 whole entry, looked up): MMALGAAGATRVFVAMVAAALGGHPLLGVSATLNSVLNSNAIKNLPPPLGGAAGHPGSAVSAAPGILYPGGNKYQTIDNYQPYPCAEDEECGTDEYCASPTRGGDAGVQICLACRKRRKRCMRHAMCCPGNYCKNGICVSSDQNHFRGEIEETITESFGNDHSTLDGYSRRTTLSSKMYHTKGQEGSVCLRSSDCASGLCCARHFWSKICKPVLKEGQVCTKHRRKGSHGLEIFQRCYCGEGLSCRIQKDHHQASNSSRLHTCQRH
Chain of Follistatin-related protein 3 (Homo sapiens) (O95633 whole entry, looked up): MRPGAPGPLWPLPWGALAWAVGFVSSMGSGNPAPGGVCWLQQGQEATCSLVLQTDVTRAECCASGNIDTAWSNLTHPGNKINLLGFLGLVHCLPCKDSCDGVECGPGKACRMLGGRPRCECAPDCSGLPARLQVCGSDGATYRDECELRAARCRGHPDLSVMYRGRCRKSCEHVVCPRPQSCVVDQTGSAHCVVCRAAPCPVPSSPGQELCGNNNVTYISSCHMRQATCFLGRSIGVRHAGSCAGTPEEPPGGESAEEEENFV
Chain of Left-right determination factor 2 (Homo sapiens) (O00292 whole entry, looked up): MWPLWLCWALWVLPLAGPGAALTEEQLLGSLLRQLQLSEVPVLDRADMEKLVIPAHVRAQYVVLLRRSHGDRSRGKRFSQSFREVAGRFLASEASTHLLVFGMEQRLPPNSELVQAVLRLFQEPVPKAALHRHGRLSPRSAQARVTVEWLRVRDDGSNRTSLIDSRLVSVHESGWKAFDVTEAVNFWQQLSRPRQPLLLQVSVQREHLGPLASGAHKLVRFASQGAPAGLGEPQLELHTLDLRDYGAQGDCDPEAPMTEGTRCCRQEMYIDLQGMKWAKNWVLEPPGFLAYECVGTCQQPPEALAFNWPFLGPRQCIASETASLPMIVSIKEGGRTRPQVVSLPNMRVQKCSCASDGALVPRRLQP
Chain of Torsin-1A-interacting protein 1 (Homo sapiens) (Q5JTV8 whole entry, looked up): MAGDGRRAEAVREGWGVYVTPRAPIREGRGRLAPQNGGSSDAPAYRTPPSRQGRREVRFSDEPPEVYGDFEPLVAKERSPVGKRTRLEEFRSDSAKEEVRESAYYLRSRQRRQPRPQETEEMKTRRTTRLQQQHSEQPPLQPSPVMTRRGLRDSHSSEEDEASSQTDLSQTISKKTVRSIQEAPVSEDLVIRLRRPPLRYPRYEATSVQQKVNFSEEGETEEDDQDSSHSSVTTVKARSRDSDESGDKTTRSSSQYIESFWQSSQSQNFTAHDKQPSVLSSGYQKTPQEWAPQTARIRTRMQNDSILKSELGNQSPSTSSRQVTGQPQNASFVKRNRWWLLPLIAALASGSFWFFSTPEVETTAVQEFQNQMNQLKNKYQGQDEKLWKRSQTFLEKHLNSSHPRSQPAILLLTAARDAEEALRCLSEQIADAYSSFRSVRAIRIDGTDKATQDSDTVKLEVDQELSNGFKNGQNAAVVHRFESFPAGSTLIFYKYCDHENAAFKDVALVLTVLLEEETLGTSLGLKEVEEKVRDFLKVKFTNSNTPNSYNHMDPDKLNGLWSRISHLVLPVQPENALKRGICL
Chain of Alpha-bungarotoxin (Bungarus multicinctus) (P60615 whole entry, looked up): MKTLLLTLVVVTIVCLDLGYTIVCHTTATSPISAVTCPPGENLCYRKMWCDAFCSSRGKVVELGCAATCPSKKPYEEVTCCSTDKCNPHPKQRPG
Chain of Fibroblast growth factor 10 (Homo sapiens) (O15520 whole entry, looked up): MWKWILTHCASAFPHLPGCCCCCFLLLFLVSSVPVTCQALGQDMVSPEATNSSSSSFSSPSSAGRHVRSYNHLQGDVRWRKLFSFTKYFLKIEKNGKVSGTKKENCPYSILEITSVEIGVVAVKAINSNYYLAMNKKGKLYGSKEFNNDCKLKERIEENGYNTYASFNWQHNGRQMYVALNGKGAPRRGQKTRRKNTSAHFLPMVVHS

`Cc1ccc(S[C@]2(C(=O)NC(C)C)CC(=O)N(C(C)C)[C@@H]2c2ccc(CO)cc2I)cc1`: the composite z-score in experiment [1] was 0.476; in [2] it was 0.0345; in experiment [3], 0.706; in experiment [5] it was -0.101; in experiment [6] it was -0.498; in experiment [7], -0.56. Also, the composite z-score in experiment [8] is 0.298; in experiment [9], -0.484; in experiment [10] it was 0.904; in experiment [11] it was 0.973; in experiment [13], -0.485; in experiment [14], 0.198. For the same molecule, the composite z-score in experiment [15] was -0.114; in experiment [16] it was -0.104; in [17] it was 0.216; in experiment [18], -0.327; in experiment [19] it was 0.322; in experiment [20], -0.174. Besides, the z-score was -0.714 (inactive) in experiment [4] and -1.75 in experiment [12].
On to `CN(C)CCCCCCNC(=O)[C@@H]1C[C@@H]2C(=O)N[C@@H](CCCCN)C(=O)N2[C@@H]1c1ccc(O)cc1`, for which the composite z-score was determined as 2.07 in experiment [1]; 3 in [2]; 1.81 in [3]; 1.58 in experiment [5]; 1.46 in experiment [6]; 1.68 in [7]. The composite z-score in [8] amounted to 1.64; in experiment [9] it was 2.29; in [10] it was 1.56; in experiment [11], 1.53; in experiment [13] it was 1.62; in experiment [14] it was 2.11. In addition, the composite z-score in experiment [15] is 0.347; in experiment [16] it was 1.28; in [17], 2.47; in experiment [18], 1.96; in [19], 4.63; in experiment [20], 3.03. The z-score in [4] was -2.28 (inactive); in experiment [12], 0.805.
As to `CCOC(=O)C[C@H]1[C@H](OC(=O)c2ccc(C(=O)c3ccccc3)cc2)[C@@H](NC(=O)CC(C)C)c2cc(OCCCO)ccc2N1C(=O)Cc1ccc(OC)cc1`, the composite z-score in [1] was 0.0092; in [2], 0.393; in experiment [3], 0.671; in experiment [5] it was 0.197; in experiment [6], 0.231; in experiment [7], -0.204. For the same molecule, the composite z-score amounted to 0.261 in [8]; 0.276 in [9]; 0.829 in experiment [10]; 1.1 in experiment [11]; 0.142 in [13]; 1.19 in experiment [14]. Besides, the composite z-score was 0.263 in experiment [15]; -0.0852 in experiment [16]; -0.238 in experiment [17]; 0.0437 in [18]; 0.812 in experiment [19]; 0.118 in [20]. In addition, the values for the z-score in experiment [4] and in experiment [12] were -0.441 (inactive) and -2.05, respectively.
As to `COCCOC(=O)N1C(=O)[C@@]2(c3cc(C#CCC(C(=O)OC)C(=O)OC)ccc31)[C@H](C(=O)NC[C@H](O)c1ccccc1)[C@H]1C(=O)O[C@H](c3ccccc3)[C@H](c3ccccc3)N1[C@@H]2c1ccc(OCCO)cc1`, the composite z-score is 1.18 in experiment [1]; -0.0002 in experiment [2]; -0.132 in [3]; 1.04 in experiment [5]; 1.35 in [6]; 0.97 in experiment [7]. Further, the composite z-score is 1.09 in experiment [8]; 0.909 in experiment [9]; 0.534 in experiment [10]; 1.36 in [11]; 0.793 in experiment [13]; 1.39 in experiment [14]. In addition, the composite z-score in experiment [15] is -0.0628; in experiment [16], -0.0792; in [17], 0.0141; in experiment [18], -0.367; in [19], 0.314; in [20], 0.973. In addition, the z-score in experiment [4] is 0.28 (inactive); in experiment [12], -1.92.
For the molecule `NC(=O)[C@H]1[C@@H]2C(=O)O[C@@H](c3ccccc3)[C@@H](c3ccccc3)N2[C@@H](c2ccc(O)cc2)[C@]12C(=O)Nc1ccccc12`, the composite z-score is 0.845 in experiment [1]; -0.352 in [2]; 0.561 in [3]; -1.07 in experiment [5]; -1.69 in experiment [6]; -1.15 in experiment [7]. Moreover, the composite z-score in experiment [8] was -1.51; in [9] it was -1.34; in [10] it was -1.11; in experiment [11], -0.0092; in experiment [13] it was -0.194; in experiment [14], -0.408. In addition, the composite z-score in experiment [15] is 0.517; in [16], -0.0124; in experiment [17], -0.214; in experiment [18] it was -0.0753; in experiment [19] it was -0.428; in [20], -1.15. The figures for the z-score in [4] and in experiment [12] were -0.0764 (inactive) and -0.449, respectively.
On to `CC(C)OC(=O)CC(=O)CC(O)c1ccc([N+](=O)[O-])cc1` (stereo not given), for which the composite z-score in experiment [1] is 0.541; in [2], 0.749; in [3] it was 1.14; in [5] it was 0.314; in experiment [6] it was 0.132; in [7], -0.41. Also, the composite z-score was 0.198 in experiment [8]; -0.953 in [9]; 0.527 in experiment [10]; 1.13 in experiment [11]; -0.698 in [13]; -0.759 in experiment [14]. In addition, the composite z-score in experiment [15] is -0.833; in experiment [16], 0.093; in [17] it was 0.163; in experiment [18], 0.431; in [19] it was 0.47; in [20], -0.292. Moreover, the z-score is 0.162 (inactive) in experiment [4] and -0.601 in experiment [12].
